In PubChem BioAssay (Tox21):
Unmarked numbers belong to inactive results. Results filed as inconclusive are left out. Where a call stands in place of a potency, no number is given. The source made the active and inactive calls. Unless noted, calls follow the shape of the dose curve; as a rule, active = well fitted curve in the direction sought with a large enough effect in the repeat runs; inconclusive = weak or mixed curves; inactive = no such curve, though single readings can be large; an effect the other way counts as inactive or inconclusive.

Assays:
[1] = target: Thyrotropin-releasing hormone receptor (Homo sapiens) (UniProt P34981); assay: qHTS assay to identify small molecule agonists of the thyrotropin-releasing hormone receptor (TRHR) signaling pathway (AID 1346891; calls by dose curve; also: series mostly up to about 58 µM)
Chain of Thyrotropin-releasing hormone receptor (Homo sapiens) (P34981 whole entry, looked up): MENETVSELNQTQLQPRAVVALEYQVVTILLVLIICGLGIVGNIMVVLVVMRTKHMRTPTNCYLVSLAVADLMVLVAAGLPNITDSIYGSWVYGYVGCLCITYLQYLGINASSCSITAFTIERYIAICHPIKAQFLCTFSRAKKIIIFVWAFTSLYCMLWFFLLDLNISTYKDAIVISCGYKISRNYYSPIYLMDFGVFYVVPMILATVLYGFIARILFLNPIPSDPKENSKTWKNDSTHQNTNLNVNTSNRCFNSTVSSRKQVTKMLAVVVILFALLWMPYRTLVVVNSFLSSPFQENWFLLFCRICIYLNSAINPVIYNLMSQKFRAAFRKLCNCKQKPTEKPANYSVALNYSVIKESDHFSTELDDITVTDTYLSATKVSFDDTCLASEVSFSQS
Procedure, shortened: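 Intracellular calcium rise, read as fluorescence every second for 3 min, served as the agonist signal in dye-loaded HEK293 cells expressing TRHR; each compound ran at 15 concentrations in triplicate.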

[2] = Human pregnane X receptor (PXR) small molecule agonists, qHTS cell viability counter screen (AID 1346977); also: nearly all actives have a fitted effect of over 50% in size; also: potency is read from the fitted curve at half-maximal effect
Procedure, shortened: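 PXR-Luc HepG2, 2,000 cells/well, 5% charcoal-stripped FBS; 5hr settle; cpd 24hr, 37C/5% CO2; CellTiter-Fluor at 23hr, read 1hr later (fluorescence).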

[3] = Caspase-3/7 induction in CHO-K1 cells by small molecules, qHTS assay (AID 1346980); also: nearly all actives have a fitted effect of over 15% in size
Procedure, shortened: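 Wild-type CHO-K1 cells exposed to compounds for 17hr at 37 C, 5% CO2. Caspase-3/7 activity then measured by Caspase-Glo 3/7 luminescence after 30min at room temperature.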

[4] = Caspase-3/7 induction in HepG2 cells by small molecules, qHTS cell viability counter screen (AID 1346981); also: nearly all actives have a fitted effect of over 30% in size; also: potency is read from the fitted curve at half-maximal effect
Procedure, shortened: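 HepG2, WT, 2,000 cells/well; 5 hr pre-incubation 37 C/5% CO2; compound pin-transferred from DMSO; 16 hr exposure; CellTiter-Fluor, 1 hr; fluorescence read.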

[5] = target: Nuclear receptor subfamily 1 group I member 2 (Homo sapiens) (UniProt O75469); assay: Human pregnane X receptor (PXR) small molecule agonists, qHTS assay (AID 1346982); also: nearly all actives have a fitted effect of over 35% in size; also: potency is read from the fitted curve at half-maximal effect
Chain of Nuclear receptor subfamily 1 group I member 2 (Homo sapiens) (O75469 whole entry, looked up): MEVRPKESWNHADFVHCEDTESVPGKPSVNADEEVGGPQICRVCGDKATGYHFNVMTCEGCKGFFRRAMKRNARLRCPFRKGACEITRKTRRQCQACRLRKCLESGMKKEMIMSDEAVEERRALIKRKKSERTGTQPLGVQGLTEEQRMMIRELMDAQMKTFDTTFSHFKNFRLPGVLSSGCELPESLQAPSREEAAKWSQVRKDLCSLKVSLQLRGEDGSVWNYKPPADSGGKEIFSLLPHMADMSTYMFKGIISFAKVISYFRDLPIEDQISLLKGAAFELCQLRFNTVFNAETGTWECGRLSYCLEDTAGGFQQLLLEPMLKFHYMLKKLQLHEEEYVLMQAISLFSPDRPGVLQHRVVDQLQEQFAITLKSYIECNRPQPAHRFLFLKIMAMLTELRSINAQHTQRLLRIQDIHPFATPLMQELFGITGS
Procedure, shortened: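 Luciferase signal from ONE-Glo (30 min, room temperature) measured activation of hPXR-driven CYP3A4 reporter expression in PXR-Luc HepG2 cells treated with compounds for 24 hr at 37 C.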

[6] = target: Cytochrome P450 2C19 (Homo sapiens) (UniProt P33261); assay: Cytochrome P450 Family 2 Subfamily C Member 19 (CYP2C19) small molecule antagonists: luciferase reporter qHTS assay (AID 1671197); also: nearly all actives have a fitted effect of over 65% in size; also: potency is read from the fitted curve at half-maximal effect
Chain of Cytochrome P450 2C19 (Homo sapiens) (P33261 whole entry, looked up): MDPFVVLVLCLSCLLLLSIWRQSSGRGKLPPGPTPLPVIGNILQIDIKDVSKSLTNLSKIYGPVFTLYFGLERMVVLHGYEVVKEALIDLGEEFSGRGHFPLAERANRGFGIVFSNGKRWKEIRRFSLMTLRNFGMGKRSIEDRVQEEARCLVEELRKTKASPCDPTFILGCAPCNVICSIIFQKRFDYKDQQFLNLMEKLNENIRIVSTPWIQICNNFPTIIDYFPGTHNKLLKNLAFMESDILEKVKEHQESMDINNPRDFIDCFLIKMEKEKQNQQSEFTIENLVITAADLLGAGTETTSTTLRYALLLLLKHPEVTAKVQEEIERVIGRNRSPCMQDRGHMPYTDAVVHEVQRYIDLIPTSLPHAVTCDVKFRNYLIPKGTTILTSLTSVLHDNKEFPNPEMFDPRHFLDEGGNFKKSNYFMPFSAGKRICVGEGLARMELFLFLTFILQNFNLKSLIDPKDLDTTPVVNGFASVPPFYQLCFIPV
Procedure, shortened: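 Relative luminescence units recorded 20 min after the detection reagent stopped a 1 h, 37C CYP2C19 reaction on proluciferin substrate, which was started by NADPH regeneration following 10 min room-temperature compound preincubation; ketoconazole positive control.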

[7] = target: Cytochrome P450 2C9 (Homo sapiens) (UniProt P11712); assay: Cytochrome P450 Family 2 Subfamily C Member 9 (CYP2C9) small molecule antagonists: luciferase reporter qHTS assay (AID 1671198); also: nearly all actives have a fitted effect of over 50% in size; also: potency is read from the fitted curve at half-maximal effect
Chain of Cytochrome P450 2C9 (Homo sapiens) (P11712 whole entry, looked up): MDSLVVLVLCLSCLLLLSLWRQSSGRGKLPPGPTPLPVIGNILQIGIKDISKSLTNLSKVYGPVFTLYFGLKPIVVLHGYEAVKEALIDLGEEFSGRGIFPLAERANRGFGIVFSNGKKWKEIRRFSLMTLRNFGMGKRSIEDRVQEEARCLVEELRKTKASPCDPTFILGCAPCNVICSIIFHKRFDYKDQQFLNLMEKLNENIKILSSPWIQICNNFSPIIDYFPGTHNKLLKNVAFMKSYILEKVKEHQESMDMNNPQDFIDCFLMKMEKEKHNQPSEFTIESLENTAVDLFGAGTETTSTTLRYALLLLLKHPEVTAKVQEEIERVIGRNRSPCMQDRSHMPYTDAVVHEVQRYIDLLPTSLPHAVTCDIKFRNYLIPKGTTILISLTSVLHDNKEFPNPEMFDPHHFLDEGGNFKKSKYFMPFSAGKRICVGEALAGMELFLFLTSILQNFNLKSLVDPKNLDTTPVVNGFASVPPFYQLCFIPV
Procedure, shortened: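 P450-Glo proluciferin substrate with CYP2C9 enzyme; 10 min RT preincubation, then NADPH regeneration 1 h at 37C; luciferin detection reagent 20 min RT, luminescence in relative luminescence units.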

[8] = target: Cytochrome P450 1A2 (Homo sapiens) (UniProt P05177); assay: Cytochrome P450 Family 1 Subfamily A Member 2 (CYP1A2) small molecule antagonists: luciferase reporter qHTS assay (AID 1671199); also: nearly all actives have a fitted effect of over 50% in size; also: potency is read from the fitted curve at half-maximal effect
Chain of Cytochrome P450 1A2 (Homo sapiens) (P05177 whole entry, looked up): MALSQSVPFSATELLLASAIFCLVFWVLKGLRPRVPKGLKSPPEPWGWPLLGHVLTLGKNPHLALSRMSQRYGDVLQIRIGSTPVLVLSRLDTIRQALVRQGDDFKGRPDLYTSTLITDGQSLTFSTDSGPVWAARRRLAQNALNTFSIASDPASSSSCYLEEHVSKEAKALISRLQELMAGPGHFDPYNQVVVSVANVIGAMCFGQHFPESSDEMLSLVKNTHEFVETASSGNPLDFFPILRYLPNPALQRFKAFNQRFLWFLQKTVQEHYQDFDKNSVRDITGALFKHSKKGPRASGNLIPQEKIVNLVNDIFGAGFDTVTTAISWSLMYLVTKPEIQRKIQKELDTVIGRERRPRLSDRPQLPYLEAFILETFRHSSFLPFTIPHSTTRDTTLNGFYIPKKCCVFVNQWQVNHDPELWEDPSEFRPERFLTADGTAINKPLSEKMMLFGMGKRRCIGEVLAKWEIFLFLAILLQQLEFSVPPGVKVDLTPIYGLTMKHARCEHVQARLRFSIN
Procedure, shortened: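 P450-Glo CYP1A2, 1536-well qHTS: enzyme/proluciferin substrate + cpd (DMSO), 10 min RT; NADPH regen, 1 h RT; detection reagent, 20 min; luminescence, RLU.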

[9] = target: Cytochrome P450 3A4 (Homo sapiens) (UniProt P08684); assay: Cytochrome P450 Family 3 Subfamily A Member 4 (CYP3A4) small molecule antagonists: luciferase reporter qHTS assay (AID 1671201); also: nearly all actives have a fitted effect of over 50% in size; also: potency is read from the fitted curve at half-maximal effect
Chain of Cytochrome P450 3A4 (Homo sapiens) (P08684 whole entry, looked up): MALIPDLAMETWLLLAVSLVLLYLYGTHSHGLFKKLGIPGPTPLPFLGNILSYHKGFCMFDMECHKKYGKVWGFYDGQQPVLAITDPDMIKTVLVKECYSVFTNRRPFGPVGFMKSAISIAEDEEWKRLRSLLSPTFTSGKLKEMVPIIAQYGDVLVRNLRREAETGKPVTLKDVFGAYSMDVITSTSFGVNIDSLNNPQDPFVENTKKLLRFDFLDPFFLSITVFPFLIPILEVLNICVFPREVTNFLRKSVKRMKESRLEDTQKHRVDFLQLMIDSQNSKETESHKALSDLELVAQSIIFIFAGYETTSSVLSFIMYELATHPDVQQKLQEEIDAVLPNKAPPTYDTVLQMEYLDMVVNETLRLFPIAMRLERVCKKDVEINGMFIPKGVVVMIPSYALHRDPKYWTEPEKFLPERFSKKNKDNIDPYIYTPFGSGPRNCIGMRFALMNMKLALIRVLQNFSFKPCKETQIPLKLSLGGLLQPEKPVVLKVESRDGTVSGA
Procedure, shortened: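 Compounds in DMSO were pin-transferred onto CYP3A4 enzyme-substrate mix and held 10 min at room temperature. NADPH regenerating solution started the reaction for 1 h; luciferin detection reagent stopped it, and luminescence was read after 20 min.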

[10] = Caspase-3/7 induction in HepG2 cells by small molecules, qHTS assay (AID 1346978); also: nearly all actives have a fitted effect of over 15% in size; also: potency is read from the fitted curve at half-maximal effect
Procedure, shortened: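 Wild-type HepG2 cells, 2,000/well, settled 5 hr at 37 C and 5% CO2, then compound-treated for 17 hr; caspase-3/7 activity read by luminescent Caspase-Glo 3/7 after 30 min at room temperature.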

[11] = Caspase-3/7 induction in CHO-K1 cells by small molecules, qHTS cell viability counter screen (AID 1346979); also: nearly all actives have a fitted effect of over 35% in size; also: potency is read from the fitted curve at half-maximal effect
Procedure, shortened: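 Cells (CHO-K1, wild type) are plated at 1,500 per well and incubated 5hr. Test compounds in DMSO are then pinned in, followed by 16hr at 37C and 5% CO2. Viability is read by CellTiter-Fluor fluorescence after 1hr.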

[12] = target: Cytochrome P450 2D6 (Homo sapiens) (UniProt P10635); assay: Cytochrome P450 Family 2 Subfamily D Member 6 (CYP2D6) small molecule antagonists: luciferase reporter qHTS assay (AID 1671196); also: nearly all actives have a fitted effect of over 50% in size; also: potency is read from the fitted curve at half-maximal effect
Chain of Cytochrome P450 2D6 (Homo sapiens) (P10635 whole entry, looked up): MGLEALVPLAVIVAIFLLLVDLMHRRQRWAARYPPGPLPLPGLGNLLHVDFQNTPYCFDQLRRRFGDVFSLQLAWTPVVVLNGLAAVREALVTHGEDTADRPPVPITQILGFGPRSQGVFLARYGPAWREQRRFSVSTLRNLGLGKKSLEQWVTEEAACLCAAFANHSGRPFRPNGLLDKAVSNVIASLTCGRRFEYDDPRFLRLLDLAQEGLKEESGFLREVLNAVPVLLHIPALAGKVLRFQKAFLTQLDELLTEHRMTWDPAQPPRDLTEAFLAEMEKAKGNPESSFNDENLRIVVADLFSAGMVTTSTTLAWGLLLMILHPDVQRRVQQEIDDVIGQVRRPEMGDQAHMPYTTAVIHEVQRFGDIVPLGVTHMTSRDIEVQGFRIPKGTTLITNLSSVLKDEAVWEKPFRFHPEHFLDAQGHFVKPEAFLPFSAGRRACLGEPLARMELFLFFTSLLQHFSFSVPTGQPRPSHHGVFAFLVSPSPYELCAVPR
Procedure, shortened: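 Read-out is luminescence from luciferin formed by CYP2D6 turnover of a proluciferin substrate, recorded as relative luminescence units. Reactions ran 1 h at room temperature after NADPH regeneration solution was added.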

[13] = target: Nuclear receptor subfamily 1 group I member 2 (Rattus norvegicus) (UniProt Q9R1A7); assay: Rat pregnane X receptor (rPXR) activation by small molecules, qHTS assay (AID 1346983); conditions: rPXR luciferase reporter cells, One-Glo luminescence, 24 h; max activation: stronger effect = higher value; also: nearly all actives have a fitted effect of over 20% in size; also: potency is read from the fitted curve at half-maximal effect
Chain of Nuclear receptor subfamily 1 group I member 2 (Rattus norvegicus) (Q9R1A7 whole entry, looked up): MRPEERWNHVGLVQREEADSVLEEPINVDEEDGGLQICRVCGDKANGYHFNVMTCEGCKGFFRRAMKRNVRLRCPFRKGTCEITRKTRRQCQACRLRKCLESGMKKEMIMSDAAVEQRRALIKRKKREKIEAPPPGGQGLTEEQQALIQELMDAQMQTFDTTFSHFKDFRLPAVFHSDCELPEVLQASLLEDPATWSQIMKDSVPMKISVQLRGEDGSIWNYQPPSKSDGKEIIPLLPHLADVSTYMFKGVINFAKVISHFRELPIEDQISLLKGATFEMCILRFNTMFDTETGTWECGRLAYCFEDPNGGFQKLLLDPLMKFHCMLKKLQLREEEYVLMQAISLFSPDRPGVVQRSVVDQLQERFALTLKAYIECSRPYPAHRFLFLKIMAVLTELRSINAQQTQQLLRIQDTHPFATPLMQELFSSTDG
Procedure, shortened: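 Cell-based rPXR activation assay: rPXR cells, 2,000 per well, rested 5hr at 37 C, then exposed to compounds in DMSO for 24 hr at 37 C. Luciferase activity read by One-Glo luminescence after 30 min at room temperature.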

[14] = target: Nuclear receptor subfamily 1 group I member 2 (Homo sapiens) (UniProt O75469); assay: CYP3A4 induction through human pregnane X receptor (PXR) by small molecules, qHTS assay (AID 1346984); also: nearly all actives have a fitted effect of over 40% in size; also: potency is read from the fitted curve at half-maximal effect
Procedure, shortened: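 Luminescence readout: luciferase signal after One-Glo (30 min, room temperature), following 3 h at 37C with 3uM final Luciferin-IPA P450 substrate. Cells were DPX-2 (HepG2, PXR/CYP3A4-luc co-transfected) dosed for 24 h.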

[15] = target: Nuclear receptor subfamily 1 group I member 2 (Homo sapiens) (UniProt O75469); assay: Human pregnane X receptor (PXR) activation by small molecules, qHTS assay (AID 1346985); also: nearly all actives have a fitted effect of over 40% in size; also: potency is read from the fitted curve at half-maximal effect
Procedure, shortened: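 DPX-2 cells (HepG2 co-transfected with a PXR response element and a CYP3A4-promoter luciferase construct) were seeded at 2,000 per well, rested 5 hr at 37C, then exposed to DMSO-dissolved compounds for 24 hr. Activation was read as luciferase luminescence.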

[16] = target: Voltage-gated inwardly rectifying potassium channel KCNH2 (Homo sapiens) (UniProt Q12809); assay: Human Ether-a-go-go-Related Gene (hERG) channel small molecule antagonists: fluorescence cell-based qHTS assay (AID 1671200)
Chain of Voltage-gated inwardly rectifying potassium channel KCNH2 (Homo sapiens) (Q12809 whole entry, looked up): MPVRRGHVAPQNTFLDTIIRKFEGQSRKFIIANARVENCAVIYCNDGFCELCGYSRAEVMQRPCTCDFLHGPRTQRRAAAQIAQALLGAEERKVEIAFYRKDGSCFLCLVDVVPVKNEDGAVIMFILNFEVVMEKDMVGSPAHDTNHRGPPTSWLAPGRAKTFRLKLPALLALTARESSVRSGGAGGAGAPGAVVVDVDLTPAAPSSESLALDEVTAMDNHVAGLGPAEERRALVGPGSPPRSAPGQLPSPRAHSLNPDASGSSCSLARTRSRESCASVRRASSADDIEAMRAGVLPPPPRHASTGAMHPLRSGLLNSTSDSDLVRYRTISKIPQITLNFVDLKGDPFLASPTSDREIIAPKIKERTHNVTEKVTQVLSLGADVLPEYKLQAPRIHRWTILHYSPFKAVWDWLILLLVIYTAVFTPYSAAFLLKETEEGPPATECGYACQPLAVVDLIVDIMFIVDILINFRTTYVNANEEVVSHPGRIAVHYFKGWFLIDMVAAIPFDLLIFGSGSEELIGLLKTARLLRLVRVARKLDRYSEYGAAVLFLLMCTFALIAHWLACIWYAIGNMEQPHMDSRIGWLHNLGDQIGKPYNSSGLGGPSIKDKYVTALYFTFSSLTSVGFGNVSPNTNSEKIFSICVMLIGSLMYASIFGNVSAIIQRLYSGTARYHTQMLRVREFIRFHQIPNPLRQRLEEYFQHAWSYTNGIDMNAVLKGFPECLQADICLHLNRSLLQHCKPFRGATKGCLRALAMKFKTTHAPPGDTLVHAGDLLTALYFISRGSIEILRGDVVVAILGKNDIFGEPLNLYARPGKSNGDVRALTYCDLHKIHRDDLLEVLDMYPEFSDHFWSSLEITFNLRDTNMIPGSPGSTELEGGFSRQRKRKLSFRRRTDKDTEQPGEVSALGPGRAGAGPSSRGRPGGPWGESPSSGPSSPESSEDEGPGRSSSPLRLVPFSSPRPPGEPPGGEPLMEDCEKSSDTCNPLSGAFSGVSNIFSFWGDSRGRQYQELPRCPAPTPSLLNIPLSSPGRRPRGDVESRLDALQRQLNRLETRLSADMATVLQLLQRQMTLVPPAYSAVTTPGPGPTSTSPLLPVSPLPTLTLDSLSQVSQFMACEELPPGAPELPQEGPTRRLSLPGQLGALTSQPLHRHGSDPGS
Procedure, shortened: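 Channel function was assessed by thallium flux. Cells seeded the previous day and kept at 37 C took up FluxOR II dye over 1 h in the dark at room temperature, then sat another 10 min before stimulation.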

Compound | Potency [1] | Potency [2] | outcome [3] | Potency [4] | Potency [5] | Potency [6] | Potency [7] | Potency [8] | Potency [9] | Potency [10] | Potency [11] | Potency [12] | max activation [13] [%] | Potency [14] | Potency [15] | Potency [16] | Potency [13]
CCCCC/C(=C\c1ccccc1)CO | inactive | inactive | inactive | inactive | inactive | 1.76 µM (active) | 39.4 µM (active) | 3.94 µM (active) | inactive | – | – | – | – | – | – | – | –
CC1CC(=O)NN=C1c1ccc(NCC(C)(C)NCC(O)COc2cc(Cl)ccc2C#N)cc1 (stereo not given) | inactive | – | inactive | inactive | 26.6 µM (active) | 13.8 µM (active) | 12.3 µM (active) | inactive | – | inactive | inactive | 5.49 µM (active) | – | – | – | – | –
C[C@]12CCC(=O)C=C1C=C[C@@H]1[C@@H]2CC[C@@]2(C)[C@H]1CC[C@@]21CCC(=O)O1 | inactive | inactive | – | inactive | inactive | 1.1 µM (active) | – | inactive | inactive | inactive | – | inactive | 4.49 | inactive | inactive | inactive | –
COCCOC(=O)C1=C(C)NC(C)=C(C(=O)OC/C=C/c2ccccc2)C1c1cccc([N+](=O)[O-])c1 (stereo not given) | inactive | – | inactive | 29.8 µM (active) | 10.6 µM (active) | 1.55 µM (active) | 0.195 µM (active) | 15.5 µM (active) | – | inactive | 26.6 µM (active) | 21.9 µM (active) | – | 1.58 µM (active) | 1.58 µM (active) | inactive | –
O=Cc1c(Cl)cccc1Cl | inactive | – | inactive | inactive | inactive | inactive | inactive | – | inactive | inactive | inactive | inactive | – | – | – | – | –
O=C(N[C@@H](c1ccccc1)[C@@H]1CCCCN1)c1cccc(C(F)(F)F)c1Cl | inactive | 54.5 µM (active) | inactive | 61.1 µM (active) | – | 17.8 µM (active) | 63.3 µM (active) | inactive | 1.59 µM (active) | 54.5 µM (active) | – | 1.26 µM (active) | – | – | – | – | –
Cc1ccc(Nc2nccc(N(C)c3ccc4c(C)n(C)nc4c3)n2)cc1S(N)(=O)=O | inactive | – | inactive | – | 2.66 µM (active) | inactive | 15.5 µM (active) | inactive | – | inactive | 26.6 µM (active) | inactive | – | – | – | – | –
CCCCCCCCCCCCCCC[C@H](O)[C@@H](N)CO | inactive | inactive | inactive | inactive | inactive | inactive | inactive | inactive | inactive | – | inactive | – | 0.49 | inactive | inactive | – | –
Brc1cc(-c2ccc(Br)c(Br)c2Br)cc(Br)c1Br | inactive | inactive | inactive | inactive | 30.2 µM (active) | 39.3 µM (active) | inactive | – | inactive | inactive | – | inactive | – | – | – | inactive | –
COc1cc2[nH]c(=O)[nH]c(=O)c2cc1OC | inactive | – | inactive | inactive | inactive | inactive | inactive | – | inactive | inactive | inactive | inactive | -3.43 | inactive | inactive | inactive | –
CC(=O)Oc1ccc2c(c1)CC[C@@H]1[C@@H]2CC[C@]2(C)[C@@H](O)CC[C@@H]12 | inactive | inactive | – | inactive | 26.6 µM (active) | 24.5 µM (active) | inactive | – | inactive | inactive | – | inactive | -1.91 | inactive | – | inactive | –
CC(C)(C)C(=O)C(Oc1ccc(Cl)cc1)n1ccnc1 (stereo not given) | inactive | – | inactive | inactive | 23.7 µM (active) | 1.38 µM (active) | 2.75 µM (active) | 17.4 µM (active) | – | inactive | – | – | – | – | 15.8 µM (active) | inactive | 12.6 µM (active)
